APP 5'UTR act = activates APP 5'UTR luciferase reporter; SH-SY5Y APP 5'UTR luciferase reporter, luminescence; zero percent = DMSO vehicle wells; activation, % at 2 µM; actives 1% (n = 190,000); AID 1276;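 active = activation above a set limit, based on mean plus 3 SD of controls, cut at about 140% in these data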
STAT1 activator = STAT1 signaling activation; NIH 3T3 STAT1-luciferase reporter, IFN-gamma, luminescence; 100% = IFN-gamma alone, no compound; activation (% of control), % at 5.5 µM; actives 2.6% (n = 200,000);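 active = activation above the screen-wide mean activation plus 3 SD, cut at about 130% in these data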;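 note: raw ratio to IFN-gamma control signal so 100% means no change and 0% no light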
APP 5UTR inh = APP translation inhibition; actives 0.82% (n = 190,000); SH-SY5Y APP 5'UTR-luciferase reporter, luminescence; AID 1285; inhibition, % at 2 µM;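 active = inhibition above a set limit, derived from the sample mean plus 3 SD, cut at about 45% in these data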
NF-kB expr up = raises NF-kB expression in human neuronal cells; NF-kB reporter expression; stronger effect = higher value; fold change at 12.5 µM; actives 1.6% (n = 190,000); in the data active = fold change above about 3.3
Wee1 stabilizer = human Wee1 degradation inhibition, primary screen; AID 1321; actives 1.2% (n = 220,000); reporter increase, % at 5 µM; HeLa Luc-Wee1K328M stability, luciferase luminescence; 100% = proteasome inhibitor MG132 effect;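 active = activation above the mean of all tested compounds plus 3 SD, set per screening run, cut at about 8.8% in these data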;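 note: cells exposed to compound for 20 h before luminescence read; 0% = DMSO alone and 100% = MG132 at 30 µM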
Target sequence (P30291 whole entry K328M): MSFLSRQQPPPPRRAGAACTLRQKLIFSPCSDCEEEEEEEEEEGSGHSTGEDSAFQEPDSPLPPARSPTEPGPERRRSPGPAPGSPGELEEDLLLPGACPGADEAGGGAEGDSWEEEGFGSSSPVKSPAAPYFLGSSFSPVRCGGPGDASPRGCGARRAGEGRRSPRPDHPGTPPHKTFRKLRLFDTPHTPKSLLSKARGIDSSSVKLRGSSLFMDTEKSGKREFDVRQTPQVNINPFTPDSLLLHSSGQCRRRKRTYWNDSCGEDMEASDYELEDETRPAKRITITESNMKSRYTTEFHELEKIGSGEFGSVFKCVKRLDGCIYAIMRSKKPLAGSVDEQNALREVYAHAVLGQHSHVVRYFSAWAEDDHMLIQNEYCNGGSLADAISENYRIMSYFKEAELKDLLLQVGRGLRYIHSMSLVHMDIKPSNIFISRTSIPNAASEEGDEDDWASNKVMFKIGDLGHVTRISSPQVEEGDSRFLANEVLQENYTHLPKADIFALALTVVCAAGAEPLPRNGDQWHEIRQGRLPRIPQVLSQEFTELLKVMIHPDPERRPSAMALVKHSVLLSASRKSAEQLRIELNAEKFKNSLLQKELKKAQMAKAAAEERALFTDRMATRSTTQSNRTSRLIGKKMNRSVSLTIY
Hsp70 activator = switches on Hsp70 transcription; HeLa Hsp70 promoter luciferase reporter, luminescence; scaled: vehicle 0, proteasome-inhibitor control 100%; activation, % at 10 µM; actives 0.04% (n = 200,000);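 active = activation above the mean across all tested compounds plus 3 SD, cutoff set per campaign, cut at about 5.5% in these data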;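 note: 100% = MG132 at 30 µM as the positive control and 0% = DMSO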
* = called active by the depositor; x = no result shown. Hits are enriched below; roughly 4.8% of the tested compounds scored in any of these assays.

SMILES	APP 5'UTR act	STAT1 activator	APP 5UTR inh	NF-kB expr up	Wee1 stabilizer	Hsp70 activator
CC(=O)Nc1cccc(-c2csc(NCc3ccccc3)n2)c1	2	113	-2	1	1	1
O/N=C/c1cc(Br)cc(Br)c1OCc1ccccc1	-4	102	4	1.2	-2	-1
O=[N+]([O-])c1ccc(Oc2c(F)c(F)nc(N3CCCC3)c2F)cc1	-83	95	83*	1.1	3	0
CN(C)S(=O)(=O)Oc1cccc(C(=O)Nc2ccc(Cl)cc2)c1	141*	109	-141	5.3*	1	0
O=C(Oc1ccccc1C(=O)Nc1ccccc1)c1ccccc1Br	-59	90	58*	3.7*	-2	0
COc1ccc(S(=O)(=O)N2c3ccccc3OCC2c2ccccc2)cc1 (centres undefined)	x	95	x	1.2	4	0
O=C(Nc1ccc2nn(-c3ccccc3)nc2c1)c1cccnc1	51	124	-51	1.3	1	0
Cc1ccc(N=Nc2c(N)n(-c3ccccc3)[nH]c2=O)cc1	26	139*	-26	4.2*	4	0
COc1ccc(C(=O)COC(=O)c2ccccc2NS(=O)(=O)c2ccc(O)c([N+](=O)[O-])c2)cc1	x	x	x	x	0	x
O=C(O)Cn1nnc2ccccc21	x	x	x	x	1	x
CC1=C([N+](=O)[O-])C(c2cccc(Br)c2)C2=C(N1)c1ccccc1C2=O (centres undefined)	-86	111	86*	4.5*	-3	0
COC(=O)c1ccccc1NC(=O)CNC(=O)c1ccc(OC)c(OC)c1	6	94	-6	0.85	3	0
O=Cc1cn(CC(=O)N2CCOCC2)c2ccccc12	-11	97	11	1.4	2	0
C(=N\Nc1ncnc2nc[nH]c12)/c1cccs1	42	134*	-42	1.6	-1	0
C=CC[n+]1c(-c2ccc(OC)cc2)csc1NNC(=O)Nc1ccccc1	7	83	-7	1.2	-3	-1
CCC(=O)N1CCN(c2ccc(NC(=O)c3ccc([N+](=O)[O-])o3)cc2)CC1	-48	129*	48*	0.78	2	1
C/C(=N\NC(=O)c1csc(C)c1C)c1ccco1	78	117	-78	3.7*	1	0
Cc1ccccc1NC(=O)/C=C/c1ccc([N+](=O)[O-])s1	-90	99	90*	9.8*	2	1
C[C@H]1CC[C@@]2(O[C@@H](CCO)C[C@@H](O)[C@@H]2O)O1	20	95	-20	1.1	-1	0
CC(C)CCOc1ncnc2c1sc1nc3c(cc12)CSC(C)(C)C3	-1	104	1	0.93	-2	-1
Cc1ccccc1OCC(=O)Nc1ccc2c(c1)OCO2	27	110	-27	1.7	2	0
COC(=O)C(C)n1cnc2c(cnn2-c2ccc(Cl)cc2)c1=O (centres undefined)	6	129*	-6	1.2	1	0
Cc1c(C(=O)OCCOc2ccccc2)[nH]c2c1C(=O)CCC2	87	117	-87	3.5*	4	0
CCn1cnc2cc(NC(=O)c3ccco3)ccc21	53	135*	-53	2.9	-2	0
O=S(=O)(c1ccc(Cl)c(Cl)c1)c1snnc1-c1ccccc1	-95	98	95*	1.5	1	0
SMILES	APP 5'UTR act	STAT1 activator	APP 5UTR inh	NF-kB expr up	Wee1 stabilizer	Hsp70 activator
CC(Cc1ccccc1)C(=O)NCc1nc2ccccc2s1 (centres undefined)	6	104	-6	0.62	-1	0
CC(C)CN(CC(C)C)C1=N/C(=C\c2ccco2)C(=O)N1c1ccccc1	5	101	-5	0.98	0	0
O=C(COC(=O)C1CC1)Nc1ccc(N=Nc2ccccc2)cc1	101	136*	-101	1.2	4	0
CCOC(=O)c1[nH]c(C)c(C(=O)Nc2ccccc2C)c1C	-84	105	84*	1.9	0	0
CC(C)c1nc(SCC(=O)c2ccc(F)cc2)c2ccccc2n1	12	95	-12	1.2	-4	0
O=c1oc(-c2cc3ccccc3o2)nc2sc3c(c12)CCCC3	226*	112	-226	1.2	0	0
O=C(NCCc1ccccc1)c1ccc([N+](=O)[O-])cc1	152*	103	-152	4.3*	-1	0
COc1ccccc1NC(=O)Nc1ccc2c(c1)OCCO2	x	133*	-71	2.1	1	0
Fc1ccc(-c2csc(N3CCSCC3)n2)cc1	1	109	-1	2.8	3	0
CCOc1ccc(Cc2nc(N)nc(N)n2)cc1	9	109	-9	1.3	7	0
O=C(CN1CCCCCCC1)Nc1cccc(Cl)c1Cl	16	106	-16	1.4	-3	0
COC(=O)CSc1ccc2c(N)c(C(=O)OC)sc2c1	6	97	-6	1	-1	0
Cc1ccc(N2CS(=O)(=O)/C(=C/N(C)C)C2=O)cc1	99	150*	-99	1.9	0	0
CCOC(=O)c1sc(NC(=O)CSc2nc3c(cc2C#N)CCCCC3)c(C#N)c1C	2	105	-2	1.2	1	0
CCOc1cc(C2NN=C(c3ccccc3)S2)ccc1OCc1ccccc1Cl (centres undefined)	18	136*	-18	3.7*	0	0
COc1cccc(/C=C/C(=O)Nc2ccc(OC)nc2)c1	27	112	-27	1.9	0	0
COC(=O)N/N=C/c1c(C)nn(-c2cccc(Cl)c2)c1Cl	12	108	-12	2.2	2	0
CC(C1CC2CCC1C2)n1c(-c2ccco2)n[nH]c1=S (centres undefined)	-54	87	54*	1.3	3	0
O=C(NCc1nnc(SCC(=O)N2CCc3ccccc32)o1)c1cccs1	-8	102	8	0.94	-1	0
Cc1cc(=O)oc2cc(OCC(=O)NCc3ccccn3)ccc12	0	94	0	1	4	1
CN1CCN(S(=O)(=O)c2ccc(NC(=O)c3ccc(F)cc3)cc2)CC1	22	100	-22	1.1	1	0
CCn1c(=O)cc(SCC(=O)Nc2ccc3c(c2)OCO3)c2ccccc21	-6	88	6	1.2	-3	0
Cc1c(CN(C)C(=O)c2nn(C)cc2[N+](=O)[O-])cnn1C	19	95	-20	1.1	-5	0
COc1ccc(CNc2c(C(=O)O)cnc3c2cnn3C)cc1	9	106	-9	1	-3	0
CCc1ccccc1N(C)S(=O)(=O)c1ccc2[nH]cc(C(=O)O)c(=O)c2c1	2	106	-2	0.92	9.5*	0
COC(=O)CN1C(=O)C(C)=C(c2ccc(C)cc2)S1(=O)=O	-8	102	8	0.96	2	0
COc1cccc(-c2ccc(-c3noc(-c4ccccc4F)n3)c(OC)n2)c1	-6	105	6	1.7	0	0
COC(=O)c1cccc(NC(=O)Nc2ccc(Cl)cc2)c1	x	x	x	x	0	x
